Assay outcomes from PubChem BioAssay.
Only some compounds are listed: those with a hit (about 19% of all), similar ones and a draw of the others.
TDP1 cell CPT: growth inhibition of DT40 Tdp1-/-;hTDP1 cells with camptothecin (screen for TDP1 inhibitors) | chicken DT40 Tdp1-/-;hTDP1 cells + 20 nM CPT, ATP luminescence, 48 h | Potency, µM (highest dose often 46.2 µM), for inactives: at the highest dose activity change, negative = growth inhibition, usual class: inhibitors | actives 12% (n = 420,000); also: potency is read from the fitted curve at half-maximal effect; % is scaled to controls: 0 for no effect and ±100 for the full control effect; nearly all actives have a fitted effect of over 55% in size
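Chicken DT40 Tdp1-/- cells complemented with human TDP1, 400 cells/well, exposed to compounds plus 20 nM camptothecin for at least 48 h at 37 C; viability read as ATP content by CellTiter-Glo luminescence.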
Chronic BCR inh: chronic active BCR signaling inhibition; actives 0.05% (n = 340,000); ABC-DLBCL IkBa-CBG/CBR reporter, luminescence ratio, 4 h; Potency, µM (series often up to 46.1 µM), for inactives: top-dose activity change, negative = inhibition, hits mostly inhibitors; AID 493014; active = well fitted inhibition curve with a large enough effect in the signal ratio, with a control signal flat, not every such curve was filed as active; inconclusive = small, poorly fitted or top-dose-only effect, or effect the other way, or a change in a side signal; the % refers to the signal ratio;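 also: potency is read from the fitted curve at half-maximal effect; plate controls were basal doxycycline-induced cells for no effect and cells given 10 µM MG132 for full effect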
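Cell line TMD8 (human ABC DLBCL), stably expressing tet-inducible CBG68-IkBa fusion and CBR; IMDM/0.5% FBS; cpd up to 46 uM; dox induction, 4 h, 37C/5% CO2; dual luminescence; green/red ratio; MG132 control.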
MCF10A rereplic: DNA re-replication induction in MCF 10a cells. MCF 10A DNA re-replication, Hoechst nuclear intensity, 48 h. Potency, µM (highest dose often 46.1 µM), without a hit: at the top dose activity, positive = re-replication, hits mostly activators. actives 2.9% (n = 350,000); also: potency is read from the fitted curve at half-maximal effect; % of control where 0% means no effect; nearly all actives have a fitted effect of over 50% in size
IL1B secr inh: blocks inflammasome-driven IL-1 beta release | THP-1 LPS/ATP IL-1B secretion, AlphaLISA, 16 h; hits give low values | activity change, % at 57.5 µM | actives 4.7% (n = 360,000); in the data active = activity change below about -50%; inconclusive = mostly about -30% to -49%; also: % is scaled to controls: 0 for no effect and ±100 for the full control effect
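Secreted IL-1B measured by AlphaLISA bead assay after 16 h compound exposure of THP-1 cells; compounds (final up to 57.5 uM) added 1 h before LPS (250 ng/mL) and ATP (1.25 mM) stimulation; lower signal means less secretion.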
DT40 TDP1 no CPT: qHTS for Inhibitors of human tyrosyl-DNA phosphodiesterase 1 (TDP1): qHTS in cells in absence of CPT; actives 15% (n = 420,000); DT40 Tdp1-/- hTDP1 cells, no CPT, ATP luminescence, 48 h; Potency, µM (highest dose often 46.2 µM), without a hit: at the top dose activity change, negative = growth inhibition, hits mostly inhibitors; also: potency is read from the fitted curve at half-maximal effect; % is scaled to controls: 0 for no effect and ±100 for the full control effect; nearly all actives have a fitted effect of over 55% in size
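No-CPT arm: Tdp1-/-;hTDP1 DT40 cells (400/well) plus compounds, incubated ≥48 hr at 37 °C. Readout CellTiter-Glo luminescence.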
SW480 rereplic: induces DNA re-replication in SW480 colon adenocarcinoma cells. SW480 DNA re-replication, Hoechst DNA content imaging, 48 h. Potency, µM (titrated, usually from 46.1 µM), inactives show top-dose re-replication activation, hits mostly activators. actives 1.8% (n = 340,000); also: potency is read from the fitted curve at half-maximal effect; % of control where 0% means no effect; nearly all actives have a fitted effect of over 55% in size
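Readout is total intensity of Hoechst-stained nuclei, excited at 405 nm and collected at 500-530 nm. Compound treatment lasted 48 hr at 37 C in 5% CO2 before staining.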
The depositor's hits bear a star; ? = inconclusive; nt = no result shown. Unless noted, calls follow the shape of the dose curve; as a rule, active = well fitted curve in the direction sought with a large enough effect; inconclusive = small, poorly fitted or top-dose-only effect, or another doubt; inactive = no such curve, though single readings can be large; an effect the other way counts as inactive or inconclusive.

SMILES	TDP1 cell CPT	Chronic BCR inh	MCF10A rereplic	IL1B secr inh	DT40 TDP1 no CPT	SW480 rereplic
COc1ccccc1C(=O)NCCC(=O)NCC1COc2ccccc2O1 (centres undefined)	-7%	?	-13%	-19	?	-6%
CCOC(=O)c1c(C)n(C)c2cc(Br)c(O)c(O)c12	-28%	?	17%	0	?	-1%
NC(=O)c1c(N)sc2c1CCCC2	-4%	-3%	-7%	23	6%	-7%
COc1ccccc1NC(=O)C/C(C)=N/NC(=O)C12CC3CC(CC(C3)C1)C2	?	?	-2%	20	-2%	5%
Cc1ccccc1C(=O)NCc1ccc2c(c1)CCN2C(=O)c1ccc(F)cc1	-19%	9%	nt	nt	-25%	nt
CCCS(=O)(=O)c1c(S(=O)(=O)CCC)c2cc(CC)ccn2c1C(=O)c1ccc(Cl)cc1	15µM*	nt	nt	nt	-26%	nt
S=C(NCc1ccco1)Nc1ccccc1	13%	7%	-2%	-3	6%	-1%
COc1cccc(C=Nc2cc(C(C)C)c(O)cc2C)c1O	4.1µM*	nt	?	?	3.3µM*	?
Cc1noc(C)c1C(=O)N1CCCC(C)(C(=O)NS(=O)(=O)C2CC2)C1 (centres undefined)	-30%	nt	nt	25	?	nt
CCCNC(=O)c1c(NC(=O)c2ccccc2F)sc2c1CCCCC2	3%	nt	nt	nt	-4%	nt
COc1ccc(-n2ccnc2SCC(=O)NC2CCCC2)cc1	-27%	3%	7%	3	0%	-1%
COc1ccc(-c2nc3oc4cc(OC)ccc4c(=O)c3c(=O)n2Cc2ccco2)cc1	?	?	?	-24	23µM*	-9%
COC(=O)c1ccc2nc(-c3ccco3)c(Cc3ccccc3)n2c1	26µM*	nt	nt	7	21µM*	nt
O=C(Nc1ccc(S(=O)(=O)N2CCCC2)cc1)C1CCN(S(=O)(=O)c2ccc(F)cc2)CC1	?	-12%	21%	0	18µM*	?
C/C(=N\NC(=O)c1nnn(-c2nonc2N)c1CN1CCc2ccccc21)c1ccccc1O	6.5µM*	-1%	?	93	6.5µM*	?
COc1cccc(C(=O)NCC(=O)N2CCC(C)CC2)c1	1%	?	-2%	8	-4%	-2%
CC(C)(c1ccccc1)c1ccc(OCCN2CCOCC2)cc1	?	1%	?	40	16µM*	-7%
COc1ccc(-n2c(=O)cnc3cnc(Oc4cccc(Cl)c4)nc32)cc1	6%	nt	nt	nt	?	nt
O=C(CSc1nnc(-c2ccc(O)cc2)o1)Nc1ccccc1Br	-13%	?	-6%	-25	-25%	-13%
CC(=O)Nc1ccc(Nc2nc(-c3cc4ccccc4oc3=O)cs2)cc1	8.2µM*	-2%	?	-22	18µM*	-10%
COc1ccc(COc2ccsc2C(=O)Nc2ccc(Cl)cc2)cc1	?	?	18µM*	48	?	?
Cc1c(-c2nc(-c3ccccc3F)no2)nnn1-c1cc(F)ccc1F	-6%	nt	nt	nt	-8%	nt
Cc1cccc(C(=O)N2CCc3cc(CNC(=O)c4cc5ccccc5[nH]4)ccc32)c1	-18%	14%	nt	nt	-8%	nt
Cc1ccc(NC(=O)CN2CCC(NC(=O)C3CCCCC3)CC2)c(Br)c1	?	-1%	-2%	-5	21µM*	-7%
Brc1cccc(-c2nnc(SCc3nc4ccccc4[nH]3)o2)c1	?	?	10%	-56*	?	-6%
SMILES	TDP1 cell CPT	Chronic BCR inh	MCF10A rereplic	IL1B secr inh	DT40 TDP1 no CPT	SW480 rereplic
Cc1ccc(Nc2nc(NCc3ccccc3)nc3ccsc23)c(C)c1	23µM*	nt	nt	?	6.5µM*	nt
Cc1ccc(O)c(NC(=O)c2cc([N+](=O)[O-])ccc2Cl)c1	?	?	?	-97*	21µM*	8%
CCN1C(=O)[C@H]2[C@@H](c3ccc(-c4ccc(OC)cc4)cc3)N3CCC[C@@]3(C(=O)OC)[C@H]2C1=O	?	4%	1%	14	15µM*	14%
Cc1cccc(NC(=O)CNC(=O)CN2CCN(C)CC2)c1C	7%	3%	-9%	4	-8%	-7%
N#C/C(=C\c1ccc(OCc2ccc(Cl)cc2)cc1)C(=O)Nc1cccc(C(=O)O)c1	6%	?	-10%	-3	-1%	?
CC(C)(C)OC(=O)C(Cc1ccc(OC(C)(C)C)cc1)NC(=O)CNC(=O)CNC(=O)OCc1ccccc1 (centres undefined)	?	?	4%	-28	?	7%
COc1ccc(-n2nc(C(=O)NCC(=O)NCCc3ccc(OC)c(OC)c3)c3ccccc3c2=O)cc1Cl	?	4%	?	-25	13µM*	20%
COc1cc2c(c(Br)c1N)-c1cc(Br)c(N)cc1C2=O	-4%	nt	nt	21	-10%	nt
CCCCN(C)c1c(C)nc2ccc(C(=O)NCCc3c[nH]c4ccccc34)cn12	?	nt	nt	-17	?	nt
Cc1cccc(C)c1NC(=O)CN(C)C(=O)COc1cccc2c1OC(C)(C)C2	-3%	0%	4%	-14	-21%	275%
Cc1cccc(NC(=S)N/N=C/C(C)c2ccccc2)c1C (centres undefined)	-26%	?	-1%	-103*	?	27%
